Assay results from PubChem BioAssay.
Calls of active or inactive are those of the source. Unless noted, how the calls were made is not given here.

Assays:
[1] = HepG2 liver cancer cell viability effects, profiling panel, resazurin fluorescence, 24 h, PK04 Diversity Set (AID 1172); details: higher = more signal
[2] = basal S. cerevisiae growth modulation, no modifier, primary screen, OD600, strain BY4716, 24 h, basal condition (AID 1173); details: OD600, 24 h, higher = more signal, called active from +8 up or from −8 down
[3] = MM1S myeloma cell viability, profiling panel, resazurin fluorescence, basal, 24 h, PK04 Diversity Set (AID 1174); details: higher = more signal, called active from +8 up or from −8 down;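 further: MM1S multiple myeloma cell line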
[4] = target: Dihydroorotate dehydrogenase (quinone), mitochondrial (Plasmodium falciparum (isolate 3D7)) (UniProt Q08210); test: PfDHODH enzyme inhibitors, primary screen, biochemical, C-terminal His tag, absorbance 600 nm (AID 1175); details: DCIP absorbance 600 nm, higher = more signal, called active from +8 up or from −8 down;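 further: recombinant parasite enzyme with a five histidine tag at its C terminus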
Sequence of Dihydroorotate dehydrogenase (quinone), mitochondrial (Plasmodium falciparum (isolate 3D7)) (Q08210 whole entry, looked up): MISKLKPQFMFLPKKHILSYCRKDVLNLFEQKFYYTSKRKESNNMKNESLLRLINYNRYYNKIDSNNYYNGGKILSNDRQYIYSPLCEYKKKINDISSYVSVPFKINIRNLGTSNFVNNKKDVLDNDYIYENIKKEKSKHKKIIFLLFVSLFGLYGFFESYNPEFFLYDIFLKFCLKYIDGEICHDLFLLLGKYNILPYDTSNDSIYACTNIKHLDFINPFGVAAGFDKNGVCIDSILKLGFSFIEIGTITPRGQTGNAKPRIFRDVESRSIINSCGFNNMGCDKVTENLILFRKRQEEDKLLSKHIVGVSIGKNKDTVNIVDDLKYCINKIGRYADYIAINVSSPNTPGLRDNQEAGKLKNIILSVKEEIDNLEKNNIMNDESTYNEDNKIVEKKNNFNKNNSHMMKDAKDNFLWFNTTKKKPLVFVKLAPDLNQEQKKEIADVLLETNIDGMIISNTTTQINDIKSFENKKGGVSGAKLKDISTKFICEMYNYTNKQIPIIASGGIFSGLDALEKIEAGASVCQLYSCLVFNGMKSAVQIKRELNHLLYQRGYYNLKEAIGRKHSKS

[5] = P. aeruginosa biofilm formation inhibitors, primary screen, strain PAO1, LB-PBS medium, absorbance 600 nm (AID 1176); details: P. aeruginosa PAO1 growth/biofilm, A600, 12 h; higher = more signal
[6] = S. cerevisiae RM11-1a growth modifiers, primary screen, strain RM11-1a, OD600, basal, 24 h (AID 1177); details: OD600, 24 h, higher = more signal, called active from +8 up or from −8 down;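 further: cultures grown under basal conditions with no added stressor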
[7] = E. coli acrAB mutant growth effects, primary screen, E. coli filamentation inducers, strain DRC39, OD650, 24 h (AID 1178); details: higher = more signal, called active from +8 up or from −8 down;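 further: growth measured as culture turbidity by optical density at 650 nm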
[8] = E. coli acrAB mutant growth effects, primary screen, E. coli filamentation inducers, strain DRC39, OD650, 48 h (AID 1179);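 further: screen aims at cell division blockers that make cells filament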; details: E. coli DRC39 delta-acrAB growth, higher = more signal, called active from +8 up or from −8 down
[9] = RPMI8226 myeloma cell viability, profiling panel, resazurin fluorescence, basal, 24 h, PK04 Diversity Set (AID 1180); details: higher = more signal;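 further: RPMI8826 multiple myeloma cell line at 5000 cells per well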
[10] = target: E3 ubiquitin-protein ligase XIAP (Homo sapiens) (UniProt P98170); test: XIAP binders, primary screen, biophysical, small-molecule microarray, fluorescence 635 nm (AID 1181); details: small-molecule microarray binding, higher = more signal;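 further: score merges 667 nm emission and signal to noise over triplicate slides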
Sequence of E3 ubiquitin-protein ligase XIAP (Homo sapiens) (P98170 whole entry, looked up): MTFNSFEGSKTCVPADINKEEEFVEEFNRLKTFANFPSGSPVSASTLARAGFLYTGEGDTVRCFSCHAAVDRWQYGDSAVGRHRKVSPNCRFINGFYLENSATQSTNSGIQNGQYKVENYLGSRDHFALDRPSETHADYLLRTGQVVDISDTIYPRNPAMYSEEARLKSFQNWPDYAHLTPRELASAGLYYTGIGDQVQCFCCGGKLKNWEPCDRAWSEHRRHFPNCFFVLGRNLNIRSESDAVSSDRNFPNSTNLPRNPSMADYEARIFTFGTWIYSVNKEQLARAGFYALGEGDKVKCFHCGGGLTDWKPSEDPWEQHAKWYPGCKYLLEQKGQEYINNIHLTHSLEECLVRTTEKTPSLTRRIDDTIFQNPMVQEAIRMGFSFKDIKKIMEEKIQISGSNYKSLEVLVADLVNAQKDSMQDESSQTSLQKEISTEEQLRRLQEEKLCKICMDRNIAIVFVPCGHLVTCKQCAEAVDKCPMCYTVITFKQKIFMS

[11] = test system: XIP peptide (Xip251-270) binding; test: small-molecule binders of XIP peptide, primary screen, biochemical, small-molecule microarray, fluorescence 635/667 nm, 0.1 µg/mL protein (AID 1182); details: fluorescent protein binding, 635 nm, higher = more signal, called active from +8 up or from −8 down
XIP peptide (Xip251-270) = test: small-molecule binders of XIP peptide, primary screen, biochemical, small-molecule microarray, fluorescence 635/667 nm, 0.5 µg/mL protein (AID 1183); details: small-molecule microarray binding, fluorescence 635 nm; higher = more signal
[12] = Plasmodium falciparum growth inhibition, primary screen, strain 3D7, DAPI fluorescence, 100 nL (AID 1184);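 further: parasites grown inside human red blood cells in medium with human serum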; details: P. falciparum 3D7 growth, 3 d, higher = more signal
[13] = target: Homeobox protein Hox-A13 (Mus musculus) (UniProt Q62424); test: inhibitors of HoxA13-DNA binding, primary screen, biochemical, fluorescence polarization, labeled oligonucleotide (AID 1185); details: 15 min, higher = more signal, called active from +8 up or from −8 down
Sequence of Homeobox protein Hox-A13 (Mus musculus) (Q62424 whole entry, looked up): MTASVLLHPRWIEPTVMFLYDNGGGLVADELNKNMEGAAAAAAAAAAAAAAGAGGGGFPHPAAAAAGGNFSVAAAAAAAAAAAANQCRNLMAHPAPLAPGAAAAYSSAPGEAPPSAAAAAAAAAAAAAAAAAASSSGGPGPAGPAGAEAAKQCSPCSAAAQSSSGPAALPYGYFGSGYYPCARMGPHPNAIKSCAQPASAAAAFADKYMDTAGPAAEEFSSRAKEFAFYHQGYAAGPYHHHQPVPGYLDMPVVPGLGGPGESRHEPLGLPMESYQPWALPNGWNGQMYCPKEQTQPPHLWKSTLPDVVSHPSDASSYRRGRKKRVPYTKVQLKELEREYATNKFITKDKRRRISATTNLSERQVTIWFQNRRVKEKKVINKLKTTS

[14] = inhibitors of hydroxyurea-induced Chk1 phosphorylation, primary screen, imaging, HeLa, phospho-Chk1 antibody, percent positive cells (AID 1186); details: hydroxyurea-induced phospho-Chk1 immunofluorescence imaging, higher = more signal
[15] = inhibitors of hydroxyurea-induced Chk1 phosphorylation, primary screen, imaging, HeLa, phospho-Chk1 nuclear intensity (AID 1187); details: hydroxyurea-induced phospho-Chk1 immunofluorescence imaging, higher = more signal

| Compound | z-score [1] | z-score [2] | z-score [3] | composite z-score [4] | z-score [5] | z-score [6] | z-score [7] | z-score [8] | z-score [9] | composite z-score [10] | composite z-score [11] | composite z-score (XIP peptide (Xip251-270)) | z-score [12] | z-score [13] | z-score [14] | z-score [15] |
| --- | --- | --- | --- | --- | --- | --- | --- | --- | --- | --- | --- | --- | --- | --- | --- | --- |
| COC(=O)[C@H](Cc1ccccc1)N[C@@H](/C=C/C1CC1)[C@H](O)Cc1ccccc1 | 0.717 | -2.78 (inactive) | 0.488 (inactive) | 0.342 (inactive) | 0.0117 (inactive) | 0.584 (inactive) | -0.053 (inactive) | -0.181 (inactive) | 0.484 | -0.0559 | -0.207 (inactive) | -0.432 | -0.986 | -5.71 (inactive) | -0.157 (inactive) | -0.295 (inactive) |
| COCCOC(=O)N1C(=O)[C@@]2(c3cc(C#CCNC(N)=O)ccc31)[C@H](C(=O)N1CCN(c3ncccn3)CC1)[C@H]1C(=O)O[C@H](c3ccccc3)[C@H](c3ccccc3)N1[C@@H]2c1ccc(OCCO)cc1 | -0.488 | 1.51 (inactive) | -0.814 (inactive) | -0.0103 (inactive) | 2.43 (inactive) | 2.16 (inactive) | 0.142 (inactive) | 0.567 (inactive) | -0.83 | 0.0627 | 0.0897 (inactive) | 0.697 | -0.939 | 0.245 (inactive) | 0.138 (inactive) | 0.0943 (inactive) |
| CC(C)C[C@@H]1NC(=O)[C@@H]2C[C@H](C(=O)O)[C@H](c3cccc(OCCO)c3)N2C1=O | -0.314 | -0.0664 (inactive) | 0.254 (inactive) | -1.16 (inactive) | -0.447 (inactive) | -0.747 (inactive) | 0.398 (inactive) | -0.263 (inactive) | 0.294 | -0.059 | 1.04 (inactive) | 0.708 | -0.222 | -2.76 (inactive) | 0.0342 (inactive) | 0.153 (inactive) |
| CCCC#C[Si](O[C@H](CC)c1cn(Cc2cccc(Cl)c2)nn1)(C(C)C)C(C)C | 0.345 | -12.9 (active) | 0.0454 (inactive) | -0.345 (inactive) | -0.0057 (inactive) | 0.61 (inactive) | 1.11 (inactive) | 0.775 (inactive) | 0.33 | -0.0855 | -0.0517 (inactive) | 0.298 | -0.0039 | -0.759 (inactive) | -0.501 (inactive) | -0.675 (inactive) |
| COc1ccc([Si](C)(C)[C@H]2[C@H](CC(=O)N3Cc4ccccc4C[C@H]3CO)O[C@@]3(C(=O)N(Cc4cccc(N5CCC5=O)c4)c4ccccc43)[C@@H]2C)cc1 | -0.774 | 0.472 (inactive) | -2.31 (inactive) | -2.72 (inactive) | 0.389 (inactive) | 2.58 (inactive) | 0.675 (inactive) | 0.398 (inactive) | -2.01 | -0.0393 | 0.177 (inactive) | 0.719 | -2.33 | -2.97 (inactive) | -0.227 (inactive) | -0.0325 (inactive) |
| [N-]=[N+]=Nc1ccccc1[C@@H]1OC(c2ccc(OCCCO)cc2)=N[C@]1(Cc1ccccc1)C(=O)N1CCOCC1 | -0.601 | -0.294 (inactive) | -1.6 (inactive) | 0.291 (inactive) | -0.0279 (inactive) | 0.857 (inactive) | 0.266 (inactive) | -0.412 (inactive) | -1.58 | -0.0062 | 0.665 (inactive) | 0.632 | -2.32 | -4.82 (inactive) | -0.208 (inactive) | -0.0135 (inactive) |
| COc1cc2c(cc1OC)CN(C(=O)[C@H]1[C@@H]3C(=O)O[C@@H](c4ccccc4)[C@@H](c4ccccc4)N3[C@@H](c3ccc(O)cc3)[C@]13C(=O)Nc1ccccc13)CC2 | -0.102 | 0.744 (inactive) | -0.426 (inactive) | 0.806 (inactive) | 1.67 (inactive) | 1.07 (inactive) | 0.188 (inactive) | -0.144 (inactive) | 0.0788 | 0.188 | 0.602 (inactive) | 0.755 | -0.044 | -2.37 (inactive) | -0.169 (inactive) | -0.238 (inactive) |
| COCCOC(=O)N1C(=O)[C@@]2(c3cc(C#Cc4ccc(OC)cc4)ccc31)[C@H](c1ccccc1OCCO)N1[C@H](c3ccccc3)[C@H](c3ccccc3)OC(=O)[C@H]1[C@@H]2C(=O)NC[C@H](O)c1ccccc1 | 0.48 | 2.55 (inactive) | -0.444 (inactive) | -1.22 (inactive) | 3.27 (inactive) | 3.17 (inactive) | 0.418 (inactive) | 0.127 (inactive) | -0.82 | -0.0421 | 0.159 (inactive) | 0.815 | -1.8 | -1.34 (inactive) | -0.203 (inactive) | -0.29 (inactive) |
| CC1CC/C=C\[C@H]2OC34C=CCN(Cc5ccccc5)C(=O)[C@H]3N(CCCO)C(=O)[C@@H]4C2C(=O)O1 (some centres undefined) | -0.385 | -0.739 (inactive) | 0.0639 (inactive) | -0.311 (inactive) | -0.0963 (inactive) | -0.52 (inactive) | 1.02 (inactive) | 0.568 (inactive) | 0.44 | -0.176 | 0.15 (inactive) | 0.737 | 0.295 | -4.95 (inactive) | -0.364 (inactive) | -0.491 (inactive) |
